Assay results from article PMC7862700, “An all-to-all approach to the identification of sequence-specific readers for epigenetic DNA modifications on cytosine”.

Experiments:
Assay in all cases: DAPPL (digital affinity profiling via proximity ligation, sequencing); 10 mM Tris-HCl pH 7.5, 50 mM NaCl, 1 mM DTT, 4% glycerol, room temperature, 30 min; GST-TFs on glutathione beads, 16-mer random dsDNA library, 0.1% formaldehyde crosslink after washing; high values mean tight binding
FLI1 = molecular target: T1, FLI1 (Homo sapiens, UniProt Q01543 1-452); conditions: protein: recombinant; tags: N-terminal GST; dsDNA, one strand shown
T1 sequence: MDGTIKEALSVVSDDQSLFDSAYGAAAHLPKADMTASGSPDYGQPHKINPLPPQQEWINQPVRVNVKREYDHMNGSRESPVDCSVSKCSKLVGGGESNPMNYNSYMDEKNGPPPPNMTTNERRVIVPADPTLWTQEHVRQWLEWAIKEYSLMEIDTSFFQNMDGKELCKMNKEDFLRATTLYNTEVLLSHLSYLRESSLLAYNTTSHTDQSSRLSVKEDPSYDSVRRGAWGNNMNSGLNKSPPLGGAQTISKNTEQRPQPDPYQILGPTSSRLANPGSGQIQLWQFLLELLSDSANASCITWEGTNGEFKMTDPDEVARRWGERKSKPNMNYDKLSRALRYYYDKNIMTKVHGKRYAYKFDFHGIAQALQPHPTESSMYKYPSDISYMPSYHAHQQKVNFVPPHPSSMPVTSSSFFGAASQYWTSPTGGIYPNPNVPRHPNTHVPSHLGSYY
How it was run: (§1)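 A tag-only sample was pooled with DNA-barcoded human transcription factors that had been expressed in yeast as GST fusions and captured on glutathione beads. The pools were incubated for 30 min at room temperature with 200 nmole of a random double-stranded 16-mer DNA library in Tris/NaCl/DTT/glycerol buffer, then washed, crosslinked with 0.1% formaldehyde, proximity-ligated (BsaI/T4 ligase, 1 h, 37 °C), PCR-amplified and sequenced on an Illumina NextSeq500. Binding signal is each hexamer's read frequency for a factor divided by its frequency for the tag-only sample.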

ELK1 = molecular target: T2, ELK1 (Homo sapiens, UniProt P19419 1-428); conditions: protein: recombinant; tags: N-terminal GST; dsDNA, one strand shown
T2 sequence: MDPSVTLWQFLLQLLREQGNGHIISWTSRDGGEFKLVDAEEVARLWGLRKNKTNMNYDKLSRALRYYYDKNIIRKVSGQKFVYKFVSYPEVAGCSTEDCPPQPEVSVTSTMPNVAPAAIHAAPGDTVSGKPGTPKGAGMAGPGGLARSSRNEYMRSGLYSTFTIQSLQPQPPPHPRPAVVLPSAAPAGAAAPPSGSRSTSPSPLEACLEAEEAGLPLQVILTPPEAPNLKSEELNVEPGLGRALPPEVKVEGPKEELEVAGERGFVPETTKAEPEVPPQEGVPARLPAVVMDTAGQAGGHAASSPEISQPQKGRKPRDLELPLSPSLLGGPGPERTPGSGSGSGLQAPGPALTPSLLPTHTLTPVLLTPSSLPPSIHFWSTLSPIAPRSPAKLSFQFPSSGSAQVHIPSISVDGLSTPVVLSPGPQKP
How it was run: as §1

GABPA = molecular target: T3, GABPA (Homo sapiens, UniProt Q06546 1-454); conditions: protein: recombinant; tags: N-terminal GST; dsDNA, one strand shown
T3 sequence: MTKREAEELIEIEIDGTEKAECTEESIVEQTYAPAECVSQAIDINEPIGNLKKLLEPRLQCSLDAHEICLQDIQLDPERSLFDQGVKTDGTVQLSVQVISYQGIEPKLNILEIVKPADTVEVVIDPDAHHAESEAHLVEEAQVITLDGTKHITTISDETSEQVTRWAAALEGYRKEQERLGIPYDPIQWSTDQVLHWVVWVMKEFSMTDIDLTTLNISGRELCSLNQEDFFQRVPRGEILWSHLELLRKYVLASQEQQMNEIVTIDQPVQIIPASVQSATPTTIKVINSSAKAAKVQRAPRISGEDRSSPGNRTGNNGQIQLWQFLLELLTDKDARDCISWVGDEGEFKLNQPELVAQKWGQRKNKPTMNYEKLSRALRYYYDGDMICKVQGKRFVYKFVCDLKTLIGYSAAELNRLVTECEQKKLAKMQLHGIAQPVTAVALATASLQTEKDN
How it was run: as §1

ERG = molecular target: T4, ERG (Homo sapiens, UniProt P11308 1-479); conditions: protein: recombinant; tags: N-terminal GST; dsDNA, one strand shown
T4 sequence: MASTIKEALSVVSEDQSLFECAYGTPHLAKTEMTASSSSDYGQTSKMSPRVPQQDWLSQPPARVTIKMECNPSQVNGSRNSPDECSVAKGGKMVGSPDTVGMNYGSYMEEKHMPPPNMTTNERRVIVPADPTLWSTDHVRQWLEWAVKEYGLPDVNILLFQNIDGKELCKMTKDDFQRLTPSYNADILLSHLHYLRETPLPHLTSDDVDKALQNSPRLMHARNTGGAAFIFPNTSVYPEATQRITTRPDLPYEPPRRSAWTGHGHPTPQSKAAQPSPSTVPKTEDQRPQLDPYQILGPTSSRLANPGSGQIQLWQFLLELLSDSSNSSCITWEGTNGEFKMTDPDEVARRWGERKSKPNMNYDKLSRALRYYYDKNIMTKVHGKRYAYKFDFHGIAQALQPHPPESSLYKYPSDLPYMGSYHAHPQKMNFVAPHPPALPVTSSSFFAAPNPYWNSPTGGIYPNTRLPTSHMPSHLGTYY
How it was run: as §1

ELF1 = ELF1 (Homo sapiens, UniProt P32519 1-619); conditions: protein: recombinant; tags: N-terminal GST; dsDNA, one strand shown
How it was run: as §1

EHF = molecular target: T5, EHF (Homo sapiens, UniProt Q9NZC4 1-300); conditions: protein: recombinant; tags: N-terminal GST; dsDNA, one strand shown
T5 sequence: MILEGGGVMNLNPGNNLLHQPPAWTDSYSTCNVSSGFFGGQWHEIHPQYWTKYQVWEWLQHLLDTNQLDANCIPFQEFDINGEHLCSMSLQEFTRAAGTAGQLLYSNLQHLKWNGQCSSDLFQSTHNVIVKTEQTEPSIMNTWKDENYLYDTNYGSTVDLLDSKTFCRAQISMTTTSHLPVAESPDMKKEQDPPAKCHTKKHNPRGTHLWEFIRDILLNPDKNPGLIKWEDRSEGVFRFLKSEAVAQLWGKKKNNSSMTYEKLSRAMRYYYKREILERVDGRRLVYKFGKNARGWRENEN
How it was run: as §1

SPI1 = SPI1 (Homo sapiens, UniProt P17947 1-270); conditions: protein: recombinant; tags: N-terminal GST; dsDNA, one strand shown
How it was run: as §1

SPIB = SPIB (Homo sapiens, UniProt Q01892 1-262); conditions: protein: recombinant; tags: N-terminal GST; dsDNA, one strand shown
How it was run: as §1

ELK3 = molecular target: T6, ELK3 (Homo sapiens, UniProt P41970 1-407); conditions: protein: recombinant; tags: N-terminal GST; dsDNA, one strand shown
T6 sequence: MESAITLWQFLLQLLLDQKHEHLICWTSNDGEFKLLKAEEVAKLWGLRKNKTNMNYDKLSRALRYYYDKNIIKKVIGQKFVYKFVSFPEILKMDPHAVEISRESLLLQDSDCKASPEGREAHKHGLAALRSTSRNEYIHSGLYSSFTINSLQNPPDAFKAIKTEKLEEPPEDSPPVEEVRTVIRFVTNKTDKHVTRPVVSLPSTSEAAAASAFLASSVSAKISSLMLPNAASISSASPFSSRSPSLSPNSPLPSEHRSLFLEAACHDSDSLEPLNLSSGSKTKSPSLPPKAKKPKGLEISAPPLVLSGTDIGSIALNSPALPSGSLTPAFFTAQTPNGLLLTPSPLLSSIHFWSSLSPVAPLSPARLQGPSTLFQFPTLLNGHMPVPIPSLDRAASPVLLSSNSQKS
How it was run: as §1

FEV = molecular target: T7, FEV (Homo sapiens, UniProt Q99581 1-238); conditions: protein: recombinant; tags: N-terminal GST; dsDNA, one strand shown
T7 sequence: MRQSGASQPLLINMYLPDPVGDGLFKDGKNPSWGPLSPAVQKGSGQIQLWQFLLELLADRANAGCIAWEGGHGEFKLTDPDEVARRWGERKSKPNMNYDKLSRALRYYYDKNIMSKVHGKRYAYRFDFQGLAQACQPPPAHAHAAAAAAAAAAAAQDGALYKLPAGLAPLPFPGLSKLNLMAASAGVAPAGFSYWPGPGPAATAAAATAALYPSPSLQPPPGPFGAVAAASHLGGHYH
How it was run: as §1

ETV5 = ETV5 (Homo sapiens, UniProt P41161 1-510); conditions: protein: recombinant; tags: N-terminal GST; dsDNA, one strand shown
How it was run: as §1

HSF1 = HSF1 (Homo sapiens, UniProt Q00613 1-529); conditions: protein: recombinant; tags: N-terminal GST; chain copies: 3; dsDNA, one strand shown
How it was run: as §1

SPIC = molecular target: T8, SPIC (Homo sapiens, UniProt Q8N5J4 1-248); conditions: protein: recombinant; tags: N-terminal GST; dsDNA, one strand shown
T8 sequence: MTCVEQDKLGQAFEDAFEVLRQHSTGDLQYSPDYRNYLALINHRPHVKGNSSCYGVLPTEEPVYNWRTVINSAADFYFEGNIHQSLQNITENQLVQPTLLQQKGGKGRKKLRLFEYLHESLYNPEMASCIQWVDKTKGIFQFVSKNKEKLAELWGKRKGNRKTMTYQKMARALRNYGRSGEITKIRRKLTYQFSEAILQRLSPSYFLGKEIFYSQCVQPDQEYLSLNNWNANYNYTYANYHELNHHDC
How it was run: as §1

ELF4 = ELF4 (Homo sapiens, UniProt Q99607 1-663); conditions: protein: recombinant; tags: N-terminal GST; dsDNA, one strand shown
How it was run: as §1

ELK4 = molecular target: T9, ELK4 (Homo sapiens, UniProt P28324-2 1-405); conditions: protein: recombinant; tags: N-terminal GST; dsDNA, one strand shown
T9 sequence: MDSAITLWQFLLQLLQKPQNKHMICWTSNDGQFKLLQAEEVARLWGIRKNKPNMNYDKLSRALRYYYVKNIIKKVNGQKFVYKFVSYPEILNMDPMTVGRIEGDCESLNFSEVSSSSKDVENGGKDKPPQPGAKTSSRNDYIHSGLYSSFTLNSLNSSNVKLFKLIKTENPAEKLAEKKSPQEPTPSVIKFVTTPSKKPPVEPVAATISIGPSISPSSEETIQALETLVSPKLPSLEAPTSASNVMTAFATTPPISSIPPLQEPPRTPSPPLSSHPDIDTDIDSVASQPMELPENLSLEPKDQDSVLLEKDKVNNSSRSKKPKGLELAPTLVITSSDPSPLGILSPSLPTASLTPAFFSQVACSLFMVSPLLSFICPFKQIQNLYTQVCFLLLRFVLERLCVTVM
How it was run: as §1

ETV2 = molecular target: T10, ETV2 (Homo sapiens, UniProt O00321 1-342); conditions: protein: recombinant; tags: N-terminal GST; dsDNA, one strand shown
T10 sequence: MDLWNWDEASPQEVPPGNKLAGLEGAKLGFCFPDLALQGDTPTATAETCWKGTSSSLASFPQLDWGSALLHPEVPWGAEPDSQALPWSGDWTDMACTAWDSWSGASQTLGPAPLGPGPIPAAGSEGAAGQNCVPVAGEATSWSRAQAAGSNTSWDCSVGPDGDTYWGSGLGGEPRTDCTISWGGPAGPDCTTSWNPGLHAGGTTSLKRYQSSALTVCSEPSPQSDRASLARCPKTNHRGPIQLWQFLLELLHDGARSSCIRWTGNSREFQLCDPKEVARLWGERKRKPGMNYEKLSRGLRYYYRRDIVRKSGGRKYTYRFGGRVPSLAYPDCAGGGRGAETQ
How it was run: as §1

ELF3 = molecular target: T11, ELF3 (Homo sapiens, UniProt P78545 1-371); conditions: protein: recombinant; tags: N-terminal GST; dsDNA, one strand shown
T11 sequence: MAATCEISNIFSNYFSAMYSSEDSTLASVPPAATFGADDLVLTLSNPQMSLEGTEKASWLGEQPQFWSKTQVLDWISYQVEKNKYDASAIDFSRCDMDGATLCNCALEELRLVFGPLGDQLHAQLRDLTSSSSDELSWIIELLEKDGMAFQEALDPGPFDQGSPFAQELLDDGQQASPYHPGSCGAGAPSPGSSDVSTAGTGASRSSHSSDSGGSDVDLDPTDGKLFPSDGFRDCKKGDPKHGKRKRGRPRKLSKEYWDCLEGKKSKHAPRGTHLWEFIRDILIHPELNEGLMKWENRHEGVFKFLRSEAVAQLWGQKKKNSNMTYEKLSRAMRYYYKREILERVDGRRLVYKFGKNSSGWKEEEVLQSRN
How it was run: as §1

CRX = CRX (Homo sapiens, UniProt O43186 1-299); conditions: protein: recombinant; tags: N-terminal GST; dsDNA, one strand shown
How it was run: as §1

ETV1 = ETV1 (Homo sapiens, UniProt P50549 1-477); conditions: protein: recombinant; tags: N-terminal GST; dsDNA, one strand shown
How it was run: as §1

SPIB, sequence (Q01892 whole entry): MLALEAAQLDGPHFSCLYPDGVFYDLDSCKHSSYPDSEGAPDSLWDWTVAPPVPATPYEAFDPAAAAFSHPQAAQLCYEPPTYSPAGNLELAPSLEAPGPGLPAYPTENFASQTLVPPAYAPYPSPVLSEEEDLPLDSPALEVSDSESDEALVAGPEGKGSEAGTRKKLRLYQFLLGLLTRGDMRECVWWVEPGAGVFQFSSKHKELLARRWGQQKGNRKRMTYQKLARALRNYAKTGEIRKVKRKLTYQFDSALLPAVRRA
CRX, sequence (O43186 whole entry): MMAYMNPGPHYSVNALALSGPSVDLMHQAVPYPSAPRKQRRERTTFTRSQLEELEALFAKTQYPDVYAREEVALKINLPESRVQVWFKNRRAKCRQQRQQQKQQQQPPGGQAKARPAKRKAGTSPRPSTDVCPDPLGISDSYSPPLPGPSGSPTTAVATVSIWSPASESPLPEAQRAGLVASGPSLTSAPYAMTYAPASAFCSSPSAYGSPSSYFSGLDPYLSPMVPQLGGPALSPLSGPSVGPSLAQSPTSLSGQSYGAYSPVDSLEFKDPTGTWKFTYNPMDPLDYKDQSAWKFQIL
HSF1, sequence (Q00613 whole entry): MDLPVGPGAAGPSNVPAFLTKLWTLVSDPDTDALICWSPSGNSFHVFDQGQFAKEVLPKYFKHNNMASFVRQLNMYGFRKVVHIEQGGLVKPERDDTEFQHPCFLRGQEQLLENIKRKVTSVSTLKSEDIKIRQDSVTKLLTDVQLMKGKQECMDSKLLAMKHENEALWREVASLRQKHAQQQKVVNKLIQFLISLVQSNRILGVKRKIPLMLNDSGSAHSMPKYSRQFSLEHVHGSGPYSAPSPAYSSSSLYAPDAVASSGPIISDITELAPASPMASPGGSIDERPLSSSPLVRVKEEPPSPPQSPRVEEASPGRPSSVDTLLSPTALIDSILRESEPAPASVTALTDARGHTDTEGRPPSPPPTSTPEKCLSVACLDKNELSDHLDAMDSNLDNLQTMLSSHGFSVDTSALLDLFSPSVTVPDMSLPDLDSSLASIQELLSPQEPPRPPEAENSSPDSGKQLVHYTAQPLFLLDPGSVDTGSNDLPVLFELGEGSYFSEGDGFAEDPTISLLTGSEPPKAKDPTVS
ELF1, sequence (P32519 whole entry): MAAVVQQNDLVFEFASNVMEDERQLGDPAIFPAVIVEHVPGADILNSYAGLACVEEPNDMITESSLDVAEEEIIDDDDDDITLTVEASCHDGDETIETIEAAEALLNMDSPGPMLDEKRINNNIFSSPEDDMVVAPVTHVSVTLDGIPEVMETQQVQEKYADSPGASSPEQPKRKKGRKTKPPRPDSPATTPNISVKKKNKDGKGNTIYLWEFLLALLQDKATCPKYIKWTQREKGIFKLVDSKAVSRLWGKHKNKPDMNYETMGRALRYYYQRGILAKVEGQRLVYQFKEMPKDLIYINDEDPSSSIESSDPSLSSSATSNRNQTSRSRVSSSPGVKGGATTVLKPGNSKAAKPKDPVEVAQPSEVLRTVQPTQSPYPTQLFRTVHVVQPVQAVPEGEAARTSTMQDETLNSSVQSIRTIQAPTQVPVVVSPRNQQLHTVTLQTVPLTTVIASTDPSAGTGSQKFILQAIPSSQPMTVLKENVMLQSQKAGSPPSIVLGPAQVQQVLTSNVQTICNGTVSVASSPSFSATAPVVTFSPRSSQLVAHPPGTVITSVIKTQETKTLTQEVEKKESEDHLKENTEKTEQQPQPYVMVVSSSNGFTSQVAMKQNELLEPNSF
ELF4, sequence (Q99607 whole entry): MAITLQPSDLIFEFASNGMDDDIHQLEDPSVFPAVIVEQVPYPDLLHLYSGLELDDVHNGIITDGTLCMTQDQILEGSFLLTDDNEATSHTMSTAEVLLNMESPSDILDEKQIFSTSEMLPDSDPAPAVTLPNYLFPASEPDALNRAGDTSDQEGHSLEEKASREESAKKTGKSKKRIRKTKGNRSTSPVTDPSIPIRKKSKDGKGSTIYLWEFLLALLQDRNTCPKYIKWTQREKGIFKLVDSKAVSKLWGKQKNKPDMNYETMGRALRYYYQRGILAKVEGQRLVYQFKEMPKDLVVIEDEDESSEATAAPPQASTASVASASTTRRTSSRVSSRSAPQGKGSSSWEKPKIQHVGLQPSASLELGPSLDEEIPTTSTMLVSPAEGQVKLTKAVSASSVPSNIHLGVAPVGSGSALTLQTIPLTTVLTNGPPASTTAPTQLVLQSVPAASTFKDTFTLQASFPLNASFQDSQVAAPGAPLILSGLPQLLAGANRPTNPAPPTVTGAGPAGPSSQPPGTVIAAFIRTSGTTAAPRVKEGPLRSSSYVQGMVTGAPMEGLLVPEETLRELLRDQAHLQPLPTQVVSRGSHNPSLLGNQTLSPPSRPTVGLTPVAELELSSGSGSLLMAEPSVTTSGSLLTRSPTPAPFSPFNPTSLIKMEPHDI
ETV1, sequence (P50549 whole entry): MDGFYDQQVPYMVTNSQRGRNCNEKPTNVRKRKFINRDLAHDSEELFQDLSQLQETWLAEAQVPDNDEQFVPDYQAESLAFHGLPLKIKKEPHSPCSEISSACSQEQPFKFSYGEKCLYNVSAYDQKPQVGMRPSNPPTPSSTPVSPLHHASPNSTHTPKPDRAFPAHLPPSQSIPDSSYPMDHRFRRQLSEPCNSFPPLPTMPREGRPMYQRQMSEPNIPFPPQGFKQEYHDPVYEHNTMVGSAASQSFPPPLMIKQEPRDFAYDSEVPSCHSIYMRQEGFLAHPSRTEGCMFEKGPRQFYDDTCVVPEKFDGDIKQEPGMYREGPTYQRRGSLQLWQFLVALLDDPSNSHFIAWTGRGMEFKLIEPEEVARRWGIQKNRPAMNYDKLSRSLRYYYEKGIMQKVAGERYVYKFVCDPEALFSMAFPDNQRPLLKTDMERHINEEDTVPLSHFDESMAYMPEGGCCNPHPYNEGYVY
ETV5, sequence (P41161 whole entry): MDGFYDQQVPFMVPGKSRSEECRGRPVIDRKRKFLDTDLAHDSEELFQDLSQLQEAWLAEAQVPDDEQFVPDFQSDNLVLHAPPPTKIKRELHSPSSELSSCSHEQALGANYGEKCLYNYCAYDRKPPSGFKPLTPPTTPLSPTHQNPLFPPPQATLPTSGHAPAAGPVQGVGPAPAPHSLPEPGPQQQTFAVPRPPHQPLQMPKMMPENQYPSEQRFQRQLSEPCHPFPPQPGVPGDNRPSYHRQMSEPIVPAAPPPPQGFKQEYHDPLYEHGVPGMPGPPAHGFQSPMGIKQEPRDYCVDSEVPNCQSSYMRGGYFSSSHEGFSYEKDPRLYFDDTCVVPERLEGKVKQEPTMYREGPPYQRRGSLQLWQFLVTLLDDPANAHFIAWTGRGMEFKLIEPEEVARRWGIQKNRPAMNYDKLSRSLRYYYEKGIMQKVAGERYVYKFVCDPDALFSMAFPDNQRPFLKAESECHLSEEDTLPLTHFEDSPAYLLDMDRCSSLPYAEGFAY

ATACAG
binding signal (FLI1): 1.16 fold enrichment (6-mer frequency, TF over GST control) | binding signal (ELK1): 1.11 fold enrichment (6-mer frequency, TF over GST control) | binding signal (GABPA): 1.29 fold enrichment (6-mer frequency, TF over GST control) | binding signal (ERG): 1.16 fold enrichment (6-mer frequency, TF over GST control) | binding signal (ELF1): 1.13 fold enrichment (6-mer frequency, TF over GST control) | binding signal (EHF): 1.16 fold enrichment (6-mer frequency, TF over GST control) | binding signal (SPI1): 1.12 fold enrichment (6-mer frequency, TF over GST control) | binding signal (SPIB): 1.15 fold enrichment (6-mer frequency, TF over GST control) | binding signal (ELK3): 1.07 fold enrichment (6-mer frequency, TF over GST control) | binding signal (FEV): 1.14 fold enrichment (6-mer frequency, TF over GST control) | binding signal (ETV5): 1.13 fold enrichment (6-mer frequency, TF over GST control) | binding signal (HSF1): 1.02 fold enrichment (6-mer frequency, TF over GST control) | binding signal (SPIC): 1.14 fold enrichment (6-mer frequency, TF over GST control) | binding signal (ELF4): 1.18 fold enrichment (6-mer frequency, TF over GST control) | binding signal (ELK4): 1.08 fold enrichment (6-mer frequency, TF over GST control) | binding signal (ETV2): 1.24 fold enrichment (6-mer frequency, TF over GST control) | binding signal (ELF3): 1.12 fold enrichment (6-mer frequency, TF over GST control) | binding signal (CRX): 1.02 fold enrichment (6-mer frequency, TF over GST control) | binding signal (ETV1): 1.11 fold enrichment (6-mer frequency, TF over GST control)
